High-throughput results (PubChem BioAssay)
HSF1 inh = HSF1 inhibition; AID 2098; actives 0.77% (n = 300,000); activity change, negative = inhibition, % at 7.5 µM (by protocol); NIH3T3-HGL HSE-luciferase, MG132-induced, luminescence 8 h; active compounds read low;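 active = more than half of replicate wells show activity change below -50%, luminescence cut by over half; inconclusive = some wells, but at most half, below -50%; inactive = no replicate well below -50%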;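 also: luciferase reports HSF-1 transcriptional activity via heat shock element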
TROY NFkB inh = inhibitors of TROY-dependent NF-kB signaling; actives 0.98% (n = 360,000); inhibition, % at 10 µM; Q293 LMP1-TROYcd NF-kB luciferase reporter, 4 h;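 active = compounds whose plate-normalised and pattern-corrected inhibition of the luciferase reporter signal at the single screening dose is 50% or more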
TWEAK Fn14 block = blocks TWEAK-Fn14 interaction in a reporter cell assay | TWEAK-stimulated Fn14 reporter cells, luciferase luminescence, 8 h | inhibition, % at 10 µM | actives 2% (n = 360,000) | AID 1159606; in the data active = inhibition above about 50%
LGR2 inh = inhibitors of bursicon-induced Drosophila LGR2 receptor cAMP signaling | inhibition, % at 9.99 µM | HEK293 LGR2, CRE-luciferase, bursicon-stimulated, 4 h | actives 0.35% (n = 380,000);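 active = drop in luminescence signal, shown as inhibition above about 50% in the replicate tests, limit read from the data, passing the limit was not always enough; inconclusive = probably only some replicates passing the limit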;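 also: agonist challenge used bursicon conditioned medium at about half maximal strength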
HSF1 activator = increases HSF-1 driven luciferase reporter signal. activation, % at 9 µM. actives 1.7% (n = 300,000). AID 504408. NIH3T3-HGL HSF-1 luciferase reporter, MG132, 8 h; 100% = twice DMSO control signal;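 active = mean replicate activation of at least 50% with a set share of replicates each reaching 50%; inconclusive = only one of those two conditions met; inactive = mean below 50% and too few replicates reaching it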
EBV LMP1 NFkB = reduces LMP1-driven NF-kappaB luciferase signal; LMP1-induced NF-kappaB luciferase reporter cells, luminescence; inhibition, % at 12.5 µM; actives 0.69% (n = 350,000); AID 504558; in the data active = inhibition above about 41%; inconclusive = no clear call, values can overlap the other calls
Hits are given with their value; n = inactive; u = inconclusive; x = not tested or not shown; ! = not confirmed by another sample. In the library only some 3.6% were active in any assay of this set; here they are far more common.

SMILES	HSF1 inh	TROY NFkB inh	TWEAK Fn14 block	LGR2 inh	HSF1 activator	EBV LMP1 NFkB
CC1C=CC(C)C(C(=O)c2ccccc2)C1C(=O)c1ccccc1 (stereo unspecified)	x	n	n	x	x	n
C[C@H]1CN([C@@H](C)CO)C(=O)Cc2cc(NC(=O)Nc3ccccc3)ccc2O[C@@H]1CN(C)C(=O)Nc1ccccc1	x	x	x	n	x	x
Cc1noc2ncnc(N3CCCC3)c12	n	n	n	n	n	n
Cc1sc2ncnc(N3CCC(C(=O)NNC(=O)COc4cccc(C(F)(F)F)c4)CC3)c2c1C	n	n	56	n	n	n
C[n+]1c2cc(N)ccc2cc2ccc(N)cc21	x	n	n	n	x	72!
COC(=O)Cc1ccc2sc(-c3ccccc3)nc2c1	n	n	56	n	61	n
O=c1c2ccccc2oc2cc(C#Cc3ccccn3)ccc12	n	n	65	n	63	n
Cc1cc(C)c(C#N)c(SCc2cn3ccccc3n2)n1	n	54	n	n	u	n
CC(C)n1c(-c2ccc(N(C)C)cc2)nc2ccccc21	x	n	n	x	x	n
O=S(=O)(N[C@@H]1CC[C@H](CCn2cc(Cc3ccccc3)nn2)O[C@H]1CO)c1ccccc1F	x	x	x	n	x	x
CCN(CC)CCOC(=O)c1ccc(NC(=O)CSc2nnc(-c3cccs3)n2CC)cc1	x	n	n	n	x	n
C[C@@H]1CCCCO[C@@H](CN(C)C(=O)Nc2ccc(F)cc2)[C@@H](C)CN([C@@H](C)CO)C(=O)c2cc(NC(=O)Nc3ccc(F)cc3)ccc2O1	x	x	x	n	x	x
CC(=O)Nc1nnc(SCC(=O)c2ccc(F)cc2)s1	n	n	n	n	104	n
COc1cccc(NC(=O)c2ccc3c(c2)OCCO3)c1	n	n	57	n	n	n
CO[C@@H]1CN(C)C(=O)c2cc(NS(=O)(=O)c3ccccc3F)ccc2OC[C@H](C)NC[C@H]1C	x	x	x	n	x	x
COc1ccccc1NC(=S)N(Cc1ccco1)Cc1cc2cc(C)ccc2[nH]c1=O	n	n	n	n	99	n
Cc1ccc(S(=O)(=O)N[C@H]2CC[C@H](CCNC(=O)c3ccc4c(c3)OCO4)O[C@H]2CO)cc1	x	x	x	n	x	x
CC=Cc1ccc2n(c1=O)C[C@H]1[C@H](CO)[C@@H](C(=O)N3CCc4ccccc4C3)N[C@@H]21 (mixture of isomers)	x	x	x	n	x	x
CCNCC(=O)N1c2ccccc2CCc2ccc(NC(=O)OCC)cc21	n	n	n	x	n	n
COc1cccc(NC(=O)Nc2nc(SC(C)(C)C)ns2)c1	n	n	77	n	n	n
Cc1ccc(S(=O)(=O)Cn2nnnc2CN(Cc2ccco2)CC2CCCO2)cc1 (stereo unspecified)	n	n	n	x	59	n
C[C@@H]1CN([C@H](C)CO)S(=O)(=O)c2ccc(-c3ccccc3)cc2O[C@@H]1CN(C)C(=O)C1CCCCC1	x	x	x	n	x	x
O=C(Nc1ccc2[nH]ncc2c1)c1ccccc1Cl	-66.6	n	n	n	n	n
COCCn1c(C)cc(C(=O)COC(=O)c2ccc(Br)o2)c1C	u	55	55	n	n	n
Cc1noc(C)c1S(=O)(=O)Nc1ccc2c(c1)C(=O)N([C@@H](C)CO)C[C@@H](C)[C@@H](CN(C)Cc1ccc3c(c1)OCO3)OCCCC[C@H](C)O2	x	x	x	n	x	x
SMILES	HSF1 inh	TROY NFkB inh	TWEAK Fn14 block	LGR2 inh	HSF1 activator	EBV LMP1 NFkB
c1csc(CCNc2ncnc3sc4c(c23)CCC4)c1	n	54	61	x	n	n
Cc1cccc(-c2nc(S(=O)(=O)c3ccc(F)cc3)c(NCCCN3CCOCC3)o2)c1	n	n	78	n	n	n
CCOc1cc(N2CCOCC2)c(OCC)cc1NC(=O)CCS(=O)(=O)c1ccc(Cl)cc1	n	n	n	x	74.8	n
C#CCOC(=O)c1ccccc1C(=O)n1nnc2ccccc21	n	n	55	n	n	n
COc1ccccc1N1CCN(/N=C\c2ccccc2)CC1	n	n	n	n	n	n
O=C(Cc1cccnc1)N[C@H]1CC[C@H](CCn2cc(Cc3ccccc3)nn2)O[C@@H]1CO	x	x	x	n	x	x
CC(=O)Nc1ccc(Nc2cc(C)nc3c(-c4ccccc4)cnn23)cc1	x	n	68	n	x	n
CCOc1ccc(N(C(=O)/C=C/C(=O)Nc2cc(C)on2)C(C(=O)NC2CCCC2)c2ccccc2C)cc1 (stereo unspecified)	n	n	n	n	n	n
Cc1ccccc1CS(=O)(=O)c1ncc(Cl)c(C(=O)Nc2ccc(F)cc2)n1	n	78	82	n	n	52
Cc1ccc(S(=O)(=O)Nc2ccc(Br)cc2C(NCC(=O)O)c2ccccc2)cc1 (stereo unspecified)	n	n	n	n	n	n
Cc1cc(C)c(C(=O)/C=C/c2ccc3c(c2)OCO3)c(=O)[nH]1	n	n	n	n	n	n
O=C(CSc1cn(CC(=O)N2CCOCC2)c2ccccc12)N1CCOCC1	n	n	n	n	n	n
COc1ccc(NC(=O)N(C)C[C@@H]2OCCCC[C@H](C)Oc3ccc(NS(=O)(=O)c4c(C)noc4C)cc3C(=O)N([C@H](C)CO)C[C@@H]2C)cc1	x	x	x	n	x	x
CN1CCc2c(sc3c2C(=O)NC(c2ccc(-c4ccc(Cl)cc4)o2)N3)C1 (stereo unspecified)	-86	n	n	x	n	n
O=C(NCc1ccco1)/C(=C/c1ccc(C(F)(F)F)cc1)c1nc2ccccc2[nH]1	n	n	n	n	n	n
CCCNC(=O)C[C@@H]1C[C@H]2c3cc(NC(=O)CC4CC4)ccc3O[C@H]2[C@H](CO)O1	x	x	x	n	x	x
O=C(Cc1ccccc1)NC(NC(=O)Cc1ccccc1)c1cccc([N+](=O)[O-])c1	n	n	n	n	n	n
O=C(N/N=C/c1cc([N+](=O)[O-])ccc1O)NC12CC3CC(CC(C3)C1)C2	-50.5	85.1	93.0	x	n	n
CCN1CCN(c2nc(-c3ccccc3Cl)nc3ccccc23)CC1	n	n	68	n	n	n
C[C@@H]1CN([C@@H](C)CO)C(=O)c2cccc(NS(=O)(=O)c3cn(C)cn3)c2O[C@H]1CN(C)C(=O)NC1CCCCC1	x	x	x	n	x	x
C/C=C/c1ccc2c(c1)O[C@H](CN(C)Cc1ccc(C(=O)O)cc1)[C@H](C)CN([C@H](C)CO)S2(=O)=O	x	x	x	n	x	x
Cc1ccsc1/C=N/Nc1ccc(C(=O)O)cc1	n	n	99.2	68.8	n	n
